The list is not random: actives were taken first. Their share in the collection is about 9.9%.
MCF10A rereplic – A quantitative high throughput screen for small molecules that induce DNA re-replication in MCF 10a normal breast cells; MCF 10A DNA re-replication, Hoechst nuclear intensity, 48 h; Potency, µM (doses to about 46.1 µM), inactives show top-dose activity, positive = re-replication, usual class: activators; hit rate 2.9% among 350,000; AID 624296, 2012; further: potency means the concentration at half of the fitted maximal effect; % of control where 0% means no effect; nearly all actives have a fitted effect of over 50% in size
KB-V1 MDR tox – qHTS assay for MDR1-selective chemotherapeutics: Primary screen using the drug-selected MDR subline cells KB-V1; KB-V1 MDR cells viability, CellTiter-Glo, 72 h; Potency, µM (top dose mostly 46.1 µM), usual class: cytotoxic; AID 1347076, 2019; hit rate 3.4% among 400,000; further: potency means the concentration at half of the fitted maximal effect; on the % scale 0 is the no-effect control and ±100 the full control effect; nearly all actives have a fitted effect of over 60% in size
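KB-V1 cells (P-gp-expressing MDR subline of KB-3-1) in phenol-red-free DMEM with 10% FBS were exposed to library compounds over a concentration series for 72 h at 37 degrees C. Viability read by CellTiter-Glo luminescence; concentration-effect curves fitted after normalization.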
IL1B secr inh – qHTS for Inhibitors of Inflammasome Signaling: IL-1-beta AlphaLISA Primary Screen | activity change, % at 57.5 µM | hit rate 4.7% among 360,000 | THP-1 LPS/ATP IL-1B secretion, AlphaLISA, 16 h; active compounds read low; in the data active means activity change below about -50%; inconclusive means mostly about -30% to -49%; further: on the % scale 0 is the no-effect control and ±100 the full control effect
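Secreted IL-1B measured by AlphaLISA bead assay after 16 h compound exposure of THP-1 cells; compounds (final up to 57.5 uM) added 1 h before LPS (250 ng/mL) and ATP (1.25 mM) stimulation; lower signal means less secretion.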
SW480 rereplic – A quantitative high throughput screen for small molecules that induce DNA re-replication in SW480 colon adenocarcinoma cells; Potency, µM (top dose mostly 46.1 µM), for the others: top-dose re-replication activation, actives largely listed as activators; SW480 DNA re-replication, Hoechst DNA content imaging, 48 h; hit rate 1.8% among 340,000; AID 624297, 2012; further: potency means the concentration at half of the fitted maximal effect; % of control where 0% means no effect; nearly all actives have a fitted effect of over 55% in size
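Quantitative HTS format with DMSO vehicle controls; 48 hr drug incubation at 37 C, then 40 min Hoechst staining and scanning imager measurement at 405 nm excitation.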
KB-3-1 cytotox – qHTS assay for MDR1-selective chemotherapeutics: Primary screen using the parental adenocarcinoma cell KB-3-1. Potency, µM (highest dose often 46.1 µM), actives largely listed as cytotoxic. KB-3-1 viability, CellTiter-Glo ATP luminescence, 72 h. hit rate 1.4% among 400,000; further: potency means the concentration at half of the fitted maximal effect; on the % scale 0 is the no-effect control and ±100 the full control effect; nearly all actives have a fitted effect of over 60% in size
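72 h, 37 °C compound treatment of KB-3-1 parental cells; CellTiter-Glo added, 10 min, luminescence read. Data corrected against DMSO-only plates and normalized before curve fitting.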
* marks the source's active call; other numbers are inactive results; i = inactive; ? = inconclusive; nt = no result given; [ ] = remark or other dose. Unless noted, the call rests on the fitted dose curve; in most records, active means well fitted curve in the direction sought with a large enough effect; inconclusive means small, poorly fitted or top-dose-only effect, or another doubt; inactive means no such curve, though single readings can be large; an effect the other way counts as inactive or inconclusive.

SMILES	MCF10A rereplic	KB-V1 MDR tox	IL1B secr inh	SW480 rereplic	KB-3-1 cytotox
NC1=NC[C@H](Cc2ccc(O)cc2)N1CCCCC1CCCCC1	?	?	-58.2*	-29.3%[9.22 µM]	?
O=C(O)c1cc(-c2cccs2)nn1-c1cccc(Cl)c1	-2.2%	i	6.4	2.7%	i
CC1CCCC(NC(=O)C2COc3ccccc3O2)C1C (stereo not given)	11.8%	13µM*	-1.2	-7.0%	i
Cc1cc(C)n2[nH]c(=O)c(N=Nc3ccc(S(N)(=O)=O)cc3)c2n1	2.8%	i	19.0	-0.2%	i
Cc1c(N=Cc2ccc(-c3ccc(Cl)cc3)o2)c(=O)n(-c2ccccc2)n1C	4.3%	i	12.9	-0.8%	i
OCCOc1cccc(CN2CCC(CO)(CCOc3ccccc3)CC2)c1	3.0%	i	-8.9	18.4µM*	i
CSc1ncccc1C(=O)Nc1nc2ccc(Oc3ccccc3)cc2s1	?	i	-6.6	-75.5%	i
Cc1cc(=O)c(C(=O)Nc2cccc(C(=O)NC3CC3)c2)nn1-c1ccccc1	nt	i	-10.0	nt	i
Cc1ccccc1NC(=O)c1sc2nc[nH]c(=O)c2c1C	-10.1%	i	46.0	-1.1%	i
COc1cccc(NC(=O)Cn2c(=O)n(-c3ccc(CC(=O)NCC4CCCO4)cc3)c(=O)c3ccccc32)c1 (stereo not given)	nt	?	nt	nt	i
O=C(/C=C/c1c(F)cccc1Cl)Nc1ccncc1	?	i	19.7	-0.4%	i
COc1cccc(C(=O)NNc2nc(C)cc(C)n2)c1	?	?	0.0	0.517µM*	i
Cc1cccc(N2CCN(C(=O)c3cc(S(=O)(=O)N4CCCC4)cn3C)CC2)c1C	8.2µM*	i	27.8	14.6µM*	i
COCC1CCN(Cc2cn(Cc3ccccc3)nc2-c2cc3ccccc3o2)CC1	3.8%	i	-61.5*	?	i
S=C(NCCc1ccccc1)Nc1ccc(Br)cc1	?	18.4µM*	-69.6*	-1.9%	?
COC(=O)c1ccccc1-c1ccc(/C=N/Nc2nc(N3CCCC3)nc(N3CCCC3)n2)o1	?	?	-90.7*	?	i
CCOC(=O)[C@@H]1[C@H]2COc3ccccc3[C@@H]2N2C(=O)N(c3ccc(Br)cc3)C(=O)[C@]12C	-7.1%	i	12.6	23.1µM*	i
CS(=O)(=O)N1CCC(C(=O)Nc2cc(Cl)c(Cl)cc2Cl)CC1	0.4%	i	18.9	-0.3%	i
COc1ccc(Br)cc1CN(C)CC(O)COc1ccc(Br)cc1 (stereo not given)	?	i	-85.0*	?	i
CCCNC(=O)Cn1c(=O)/c(=C/c2ccc(-c3ccc([N+](=O)[O-])cc3)o2)s/c1=C\C(=O)C(C)(C)C	18.4µM*	i	34.4	7.31µM*	?
CCOC(=O)C1=C(N)Oc2ccc3ccccc3c2C1c1cccnc1 (stereo not given)	?	11.2µM*	-9.8	-0.7%[9.22 µM]	?
O=C(NC1CCN(Cc2ccc(Cl)cc2)CC1)c1cn(-c2ccccc2)nc1-c1cccnc1	20.6µM*	i	?	5.6%	?
Cc1ccccc1NC(=O)c1ccccc1OCC(=O)Nc1ccc(Br)cc1	nt	i	nt	nt	i
CC(=O)c1ccc(N2CCN(C(=O)CCCc3nc4ccccc4s3)CC2)cc1	18.4µM*	i	155.9	-4.0%	i
CCOC(=O)C1(CCOc2ccccc2)CCN(CC(O)CO)CC1 (stereo not given)	?	i	24.6	-10.5%	i
COc1cc(C(=O)COC(=O)c2cc([N+](=O)[O-])ccc2N2CCOCC2)ccc1OC(F)F	10.2%	?	?	-2.0%	20.6µM*
CCCCNC(=O)CSc1nc2cc3c(cc2c(=O)n1Cc1ccco1)OCO3	4.6%	?	9.3	-0.4%	i
